Test results reported in the supplement of paper PMC10849652.
Targets with a hit are over-represented here; the source holds about 8,800 in all. About 0.5% of all pairs of compound and target were hits. Unmarked numbers belong to inactive results.

Legend:
Assay in all cases: log2 fold change, soluble protein after heating vs DMSO (PISA); higher = thermal stabilisation; K562 lysate, 10 uM; active = over 0.2 and 3.5 SD of the protein, either way, in both replicates (recomputed)
[1] = compound: CN1CC[C@H](c2c(O)cc(O)c3c(=O)cc(-c4ccccc4Cl)oc23)[C@H](O)C1 [alvocidib]
Outline: (§1)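 K562 pellets were dounce-homogenised in PBS pH 7.4 with 1 mM MgCl2, and the crude extract at 1 mg/mL protein was treated with 10 μM compound for 30 min. Aliquots were heated for 3 min across 48°C-58°C, pooled, and brought to 0.5% NP-40 at 4°C; soluble protein was the supernatant after 21,000xg for 90 min. Soluble protein was quantified by TMTpro 16plex LC-MS/MS with channel sums equalised, and reported as log2 fold change in thermal stability against DMSO controls, with values from duplicates.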

[2] = compound: CN1CCc2c(c3ccccc3n2Cc2ccc(C(=O)NO)cc2)C1 [Tubastatin A]
Outline: as §1

[3] = compound: CNC(=O)C1=CC=CC=C1NC2=NC(=NC=C2Cl)NC3=C(C=C(C=C3)N4CCOCC4)OC
Outline: as §1

[4] = compound: CNC(=O)c1ccc(Nc2ncc(C(F)(F)F)c(NCc3nccnc3N(C)S(C)(=O)=O)n2)cc1 [defactinib]
Outline: as §1

[5] = compound: CNc1nc(-c2ccc3c(N)n[nH]c3c2)cc(N2C[C@@H](C(=O)NC3CCCCC3)CC[C@H]2C)n1
Outline: as §1

[6] = compound: COc1cc(Nc2ncc3c(n2)-c2ccc(Cl)cc2C(c2c(F)cccc2OC)=NC3)ccc1C(=O)O [alisertib]
Outline: as §1

[7] = compound: COc1cc2nc(-c3cc(F)ccc3O)nc(N[C@@H]3CNC[C@H]3C(C)(C)O)c2cc1OC
Outline: as §1

[8] = compound: COc1cc2ncnc(Nc3ccc(F)c(Cl)c3)c2cc1OCCCN1CCOCC1 [gefitinib]
Outline: as §1

[9] = compound: CS(=O)(=O)CCNCc1ccc(-c2ccc3ncnc(Nc4ccc(OCc5cccc(F)c5)c(Cl)c4)c3c2)o1 [lapatinib]
Outline: as §1

[10] = compound: C[C@@H](Oc1cc(-c2cnn(C3CCNCC3)c2)cnc1N)c1c(Cl)ccc(F)c1Cl [crizotinib]
Outline: as §1

[11] = compound: C[C@H](C1=CC=C(C=C1)C(=O)NC2=C3C=CNC3=NC=C2)N
Outline: as §1

[12] = compound: C[C@H](Nc1ncnc2nc[nH]c12)c1cc2cccc(Cl)c2c(=O)n1-c1ccccc1 [duvelisib]
Outline: as §1

[13] = compound: Cc1cc(Nc2cc(CN3CCOCC3)c3nc(C)c(Cc4ccc(Cl)cc4F)n3n2)n[nH]1 [gandotinib]
Outline: as §1

[14] = compound: Cc1ccc(-n2nc(C(C)(C)C)cc2NC(=O)Nc2ccc(OCCN3CCOCC3)c3ccccc23)cc1 [doramapimod]
Outline: as §1

[15] = compound: Cc1cccc(CC(=O)N2CCc3c2ccc(-c2cn(C)c4ncnc(N)c24)c3F)n1
Outline: as §1

[16] = compound: COC(=O)N[C@@H](C)CNc1nccc(-c2cn(C(C)C)nc2-c2cc(Cl)cc(NS(C)(=O)=O)c2F)n1 [encorafenib]
Outline: as §1

[17] = compound: COC(=O)[C@H](CCSC)NC(=O)C1=C(C=C(C=C1)NC[C@H](CS)N)C2=CC=CC=C2
Outline: as §1

[18] = compound: Cc1cc(Nc2cc(N3CCN(C)CC3)nc(Sc3ccc(NC(=O)C4CC4)cc3)n2)n[nH]1 [tozasertib]
Outline: as §1

[19] = compound: Cc1ccc(NC(=O)c2ccc(CN3CC[C@H](N(C)C)C3)c(C(F)(F)F)c2)cc1Nc1nccc(-c2cncnc2)n1 [bafetinib]
Outline: as §1

[20] = compound: CS(=O)(=O)N1CCN(Cc2cc3nc(-c4cccc5[nH]ncc45)nc(N4CCOCC4)c3s2)CC1 [pictilisib]
Outline: as §1

UniProt Q7Z460, sequence (Q7Z460 whole entry, looked up): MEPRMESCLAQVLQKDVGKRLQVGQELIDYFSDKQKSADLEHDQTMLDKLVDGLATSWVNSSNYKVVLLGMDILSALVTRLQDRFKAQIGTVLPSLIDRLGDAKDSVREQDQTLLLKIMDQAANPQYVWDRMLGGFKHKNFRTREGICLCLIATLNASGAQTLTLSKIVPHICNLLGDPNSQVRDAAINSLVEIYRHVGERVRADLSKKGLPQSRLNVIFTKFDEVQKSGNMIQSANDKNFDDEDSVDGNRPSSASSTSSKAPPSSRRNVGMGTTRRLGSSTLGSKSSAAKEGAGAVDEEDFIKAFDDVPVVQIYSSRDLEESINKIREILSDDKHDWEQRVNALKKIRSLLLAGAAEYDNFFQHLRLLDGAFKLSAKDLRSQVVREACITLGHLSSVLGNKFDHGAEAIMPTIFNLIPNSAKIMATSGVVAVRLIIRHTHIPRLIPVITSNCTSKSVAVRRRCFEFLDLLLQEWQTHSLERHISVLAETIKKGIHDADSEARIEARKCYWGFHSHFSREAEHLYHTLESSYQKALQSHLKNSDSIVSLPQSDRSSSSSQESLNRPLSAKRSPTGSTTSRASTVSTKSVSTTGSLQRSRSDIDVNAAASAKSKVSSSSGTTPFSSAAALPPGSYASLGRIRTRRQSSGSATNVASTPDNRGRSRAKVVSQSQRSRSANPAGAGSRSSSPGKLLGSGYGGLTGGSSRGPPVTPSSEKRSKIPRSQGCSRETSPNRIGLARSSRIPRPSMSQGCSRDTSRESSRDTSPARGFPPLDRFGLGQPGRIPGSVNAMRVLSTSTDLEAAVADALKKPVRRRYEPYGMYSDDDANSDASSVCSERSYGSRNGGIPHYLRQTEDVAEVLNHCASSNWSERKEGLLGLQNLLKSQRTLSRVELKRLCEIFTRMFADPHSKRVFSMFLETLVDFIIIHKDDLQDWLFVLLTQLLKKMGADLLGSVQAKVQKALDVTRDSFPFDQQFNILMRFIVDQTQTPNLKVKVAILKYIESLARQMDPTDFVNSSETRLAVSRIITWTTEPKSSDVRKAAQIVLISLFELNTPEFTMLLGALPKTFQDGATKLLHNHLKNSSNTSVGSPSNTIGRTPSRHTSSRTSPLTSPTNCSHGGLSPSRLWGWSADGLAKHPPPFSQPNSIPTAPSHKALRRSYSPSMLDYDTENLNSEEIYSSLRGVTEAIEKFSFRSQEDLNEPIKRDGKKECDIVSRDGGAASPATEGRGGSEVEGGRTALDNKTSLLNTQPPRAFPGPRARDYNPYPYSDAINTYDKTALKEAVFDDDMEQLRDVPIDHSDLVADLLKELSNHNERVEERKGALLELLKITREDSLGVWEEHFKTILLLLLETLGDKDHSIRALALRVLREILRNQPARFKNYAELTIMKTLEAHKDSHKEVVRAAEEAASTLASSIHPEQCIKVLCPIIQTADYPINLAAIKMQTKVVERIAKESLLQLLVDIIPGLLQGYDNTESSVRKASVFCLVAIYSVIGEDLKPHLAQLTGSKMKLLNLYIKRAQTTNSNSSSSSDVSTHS
UniProt Q9Y600, sequence (Q9Y600 whole entry, looked up): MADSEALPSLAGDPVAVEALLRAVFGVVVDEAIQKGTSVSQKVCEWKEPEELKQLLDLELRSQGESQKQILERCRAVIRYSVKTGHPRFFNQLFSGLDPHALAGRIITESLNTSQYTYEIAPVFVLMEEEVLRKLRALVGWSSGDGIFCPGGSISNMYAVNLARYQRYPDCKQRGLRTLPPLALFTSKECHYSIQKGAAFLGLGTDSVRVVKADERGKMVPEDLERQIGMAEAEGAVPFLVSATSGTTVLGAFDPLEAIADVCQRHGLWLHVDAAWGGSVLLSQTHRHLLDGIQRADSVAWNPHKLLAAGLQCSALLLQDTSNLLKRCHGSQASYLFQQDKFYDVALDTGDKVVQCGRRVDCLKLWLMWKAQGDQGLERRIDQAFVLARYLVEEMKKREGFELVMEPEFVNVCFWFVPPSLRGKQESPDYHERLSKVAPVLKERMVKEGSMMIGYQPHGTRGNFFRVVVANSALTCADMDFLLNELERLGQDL
UniProt Q5D0E6, sequence (Q5D0E6 whole entry, looked up): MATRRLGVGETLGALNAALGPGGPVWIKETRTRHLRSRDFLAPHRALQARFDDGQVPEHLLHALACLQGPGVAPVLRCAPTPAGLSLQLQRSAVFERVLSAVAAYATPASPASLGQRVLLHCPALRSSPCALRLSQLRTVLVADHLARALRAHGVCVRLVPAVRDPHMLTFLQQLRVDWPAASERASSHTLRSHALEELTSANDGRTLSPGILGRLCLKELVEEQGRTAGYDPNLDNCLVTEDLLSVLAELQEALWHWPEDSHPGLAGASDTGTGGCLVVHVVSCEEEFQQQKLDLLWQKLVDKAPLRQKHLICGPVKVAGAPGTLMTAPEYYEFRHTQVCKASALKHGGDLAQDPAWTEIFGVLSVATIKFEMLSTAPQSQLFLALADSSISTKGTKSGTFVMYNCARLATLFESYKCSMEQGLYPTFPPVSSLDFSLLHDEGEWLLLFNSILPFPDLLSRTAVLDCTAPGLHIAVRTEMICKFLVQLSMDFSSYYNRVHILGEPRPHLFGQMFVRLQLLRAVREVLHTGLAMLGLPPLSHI
UniProt O95715, sequence (O95715 whole entry, looked up): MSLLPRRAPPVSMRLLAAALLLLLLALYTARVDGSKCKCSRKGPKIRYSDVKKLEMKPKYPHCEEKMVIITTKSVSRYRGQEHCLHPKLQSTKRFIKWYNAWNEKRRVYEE
UniProt P48729, sequence (P48729 whole entry, looked up): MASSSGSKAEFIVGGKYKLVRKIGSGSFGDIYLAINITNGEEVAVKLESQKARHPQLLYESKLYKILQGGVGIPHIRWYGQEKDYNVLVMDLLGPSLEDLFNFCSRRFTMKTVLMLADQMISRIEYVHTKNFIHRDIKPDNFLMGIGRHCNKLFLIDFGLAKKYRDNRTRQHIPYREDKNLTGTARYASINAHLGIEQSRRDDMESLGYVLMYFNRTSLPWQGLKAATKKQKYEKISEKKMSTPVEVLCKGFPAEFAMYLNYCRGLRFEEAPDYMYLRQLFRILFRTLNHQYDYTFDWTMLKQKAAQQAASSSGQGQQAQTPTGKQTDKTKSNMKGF
UniProt Q08345, sequence (Q08345 whole entry, looked up): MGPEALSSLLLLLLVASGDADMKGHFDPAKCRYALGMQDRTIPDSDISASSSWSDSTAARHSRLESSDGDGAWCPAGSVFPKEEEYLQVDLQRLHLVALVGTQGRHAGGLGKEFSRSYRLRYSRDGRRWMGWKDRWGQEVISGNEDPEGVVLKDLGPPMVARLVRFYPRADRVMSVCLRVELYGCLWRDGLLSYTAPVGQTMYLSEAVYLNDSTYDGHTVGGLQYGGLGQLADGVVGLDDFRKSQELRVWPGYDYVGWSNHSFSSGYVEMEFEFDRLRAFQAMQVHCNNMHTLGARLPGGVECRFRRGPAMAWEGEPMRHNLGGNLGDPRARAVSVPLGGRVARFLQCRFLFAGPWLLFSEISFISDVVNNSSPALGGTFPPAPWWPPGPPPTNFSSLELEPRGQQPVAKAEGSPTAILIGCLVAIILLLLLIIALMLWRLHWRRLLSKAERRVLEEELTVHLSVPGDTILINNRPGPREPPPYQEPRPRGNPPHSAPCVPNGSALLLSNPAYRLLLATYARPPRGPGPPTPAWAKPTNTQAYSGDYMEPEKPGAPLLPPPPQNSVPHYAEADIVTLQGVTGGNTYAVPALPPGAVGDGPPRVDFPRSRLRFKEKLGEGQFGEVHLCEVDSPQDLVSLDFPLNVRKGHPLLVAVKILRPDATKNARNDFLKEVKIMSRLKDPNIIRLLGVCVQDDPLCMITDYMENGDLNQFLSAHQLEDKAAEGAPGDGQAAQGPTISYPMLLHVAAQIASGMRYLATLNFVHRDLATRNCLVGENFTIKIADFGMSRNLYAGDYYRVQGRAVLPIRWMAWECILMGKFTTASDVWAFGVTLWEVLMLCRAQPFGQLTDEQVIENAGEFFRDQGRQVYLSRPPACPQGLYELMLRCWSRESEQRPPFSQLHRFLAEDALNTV
UniProt Q15398, sequence (Q15398 whole entry, looked up): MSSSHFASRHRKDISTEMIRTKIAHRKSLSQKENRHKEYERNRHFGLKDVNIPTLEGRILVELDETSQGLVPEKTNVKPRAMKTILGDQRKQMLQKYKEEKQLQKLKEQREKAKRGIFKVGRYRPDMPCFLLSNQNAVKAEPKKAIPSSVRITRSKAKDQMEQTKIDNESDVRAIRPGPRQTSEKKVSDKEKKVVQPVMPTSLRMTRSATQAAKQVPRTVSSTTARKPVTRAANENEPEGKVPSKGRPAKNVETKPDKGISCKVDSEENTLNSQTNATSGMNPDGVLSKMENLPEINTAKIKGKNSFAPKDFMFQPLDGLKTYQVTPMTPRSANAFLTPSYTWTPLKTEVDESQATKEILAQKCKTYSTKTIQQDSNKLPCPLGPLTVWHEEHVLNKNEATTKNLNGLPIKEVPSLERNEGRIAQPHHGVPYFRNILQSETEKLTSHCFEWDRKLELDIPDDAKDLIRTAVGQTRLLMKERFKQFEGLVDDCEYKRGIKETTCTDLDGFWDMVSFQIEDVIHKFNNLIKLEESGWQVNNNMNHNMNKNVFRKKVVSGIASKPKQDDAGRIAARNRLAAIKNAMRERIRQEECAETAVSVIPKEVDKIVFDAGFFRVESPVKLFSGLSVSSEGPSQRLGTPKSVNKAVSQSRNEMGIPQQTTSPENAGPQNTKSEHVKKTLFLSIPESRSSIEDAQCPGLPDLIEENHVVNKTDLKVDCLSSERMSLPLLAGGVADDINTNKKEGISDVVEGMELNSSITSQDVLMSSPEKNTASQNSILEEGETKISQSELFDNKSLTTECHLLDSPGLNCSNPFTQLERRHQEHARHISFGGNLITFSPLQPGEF
UniProt Q16527, sequence (Q16527 whole entry, looked up): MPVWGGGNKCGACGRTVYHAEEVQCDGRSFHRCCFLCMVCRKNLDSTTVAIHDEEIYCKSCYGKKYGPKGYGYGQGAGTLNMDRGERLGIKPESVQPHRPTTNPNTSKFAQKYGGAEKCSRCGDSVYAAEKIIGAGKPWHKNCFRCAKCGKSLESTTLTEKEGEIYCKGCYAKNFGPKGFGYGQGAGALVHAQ

Target | log2 fold change [1] | log2 fold change [2] | log2 fold change [3] | log2 fold change [4] | log2 fold change [5] | log2 fold change [6] | log2 fold change [7] | log2 fold change [8] | log2 fold change [9] | log2 fold change [10] | log2 fold change [11] | log2 fold change [12] | log2 fold change [13] | log2 fold change [14] | log2 fold change [15] | log2 fold change [16] | log2 fold change [17] | log2 fold change [18] | log2 fold change [19] | log2 fold change [20]
DAPK1 isoform 3 (UniProt P53355) | 0.085 | 0.001 | 0.322 | -0.109 | 0.058 | 0.051 | 0.063 | 0.139 | 0.042 | 0.022 | 0.188 | 0.042 | 0.058 | -0.141 | -0.383 |  |  |  |  | 
CLASP1 isoform 4 (UniProt Q7Z460) |  |  | 0.046 | 0.223 |  | 0.063 |  | 0.107 |  |  |  |  |  |  |  |  |  |  |  | 
CLIP1 isoform 2 (UniProt P30622) | 0.029 | 0.117 | -0.085 |  | 0.088 | -0.033 | -0.017 | -0.005 | 0.066 | 0.018 | -0.103 | -0.053 | 0.135 | 0 | 0 | -0.012 | -0.015 | 0.047 | 0.031 | 
DHRS13 (UniProt Q6UX07) |  | -0.087 | -0.083 |  | 0.004 | -0.211 | -0.138 | 0.036 | 0.048 | -0.048 |  | 0.185 |  | 0.087 |  |  |  |  | -0.113 | -0.052
DLGAP5 isoform 3 (UniProt Q15398) | 0 |  |  |  | -0.051 |  |  |  |  |  | -0.176 | -0.098 | 0.05 |  | -0.505 |  |  |  | 0.031 | 0.092
CSRP2 (UniProt Q16527) | -0.028 |  |  |  |  |  |  |  |  | -0.157 | -0.018 |  | -0.068 | 0.051 | 0.052 | -0.046 | -0.056 | 0.118 | 0.072 | -0.063
DPY19L3 (UniProt Q6ZPD9) |  |  | -0.105 | -0.039 |  |  | -0.042 |  | -0.077 | -0.107 |  |  |  | -0.081 |  | 0 | -0.096 | 0.057 | -0.113 | -0.268
CNIH4 (UniProt Q9P003) |  | 0.1 | 0.048 | 0.442 | 0.049 | 0.1 | 0.031 | 0.17 | 0.005 | -0.055 |  | 0.092 |  | -0.082 |  | 0.06 | -0.249 | -0.06 | -0.248 | -0.139
CXCL14 (UniProt O95715) |  |  |  | -0.235 |  |  |  |  |  |  |  |  |  |  |  | -0.034 | 0.066 | -0.021 | -0.649 | -0.083
DALRD3 (UniProt Q5D0E6) | -0.016 |  | -0.026 | 0.033 |  |  | -0.004 |  | 0.021 |  | -0.131 |  | -0.087 |  | 0.096 | 0.054 | -0.391 | 0.139 |  | 
DDR1 isoform 5 (UniProt Q08345) | -0.034 | 0.052 |  |  | 0.147 | 0 |  | 0.046 |  | -0.712 (active) | 0.097 | -0.051 | -0.305 |  | 0.007 | 0.044 | -0.094 |  | 0.101 | -0.075
DONSON (UniProt Q9NYP3) | 0.04 | -0.079 | 0.069 |  | 0.005 | -0.05 | 0.028 | 0.075 | -0.012 | -0.012 | -0.32 | 0.007 | 0.196 | 0.07 | -0.157 |  |  |  | -0.033 | -0.019
CSAD isoform 3 (UniProt Q9Y600) |  | 0.082 | -0.044 |  |  |  |  |  |  | -0.123 |  |  |  | 0.035 |  |  |  |  | 0.046 | -0.123
CNOT2 (UniProt F8VRS8) |  |  | 0.004 |  |  |  |  |  |  |  |  |  |  |  |  |  |  |  |  | 
CSNK1A1 isoform 3 (UniProt P48729) |  | -0.138 |  |  | 0.068 |  |  |  |  |  |  | -0.077 |  |  |  |  |  |  |  | 
